# Measurements reported in the supplement of paper PMC8975748.
# Counter-ions that a name gives are not always drawn.
# System: Saccharomyces cerevisiae BY4741 SeMeCo community
# Assay: z-score of subpopulation abundance vs DMSO median, subpopulation auxotrophic for HL; higher = larger share of this subpopulation than in DMSO controls
# Conditions: 10 µM; 24 h; SM minimal medium; subpopulation (auxotrophy): HL
# Procedure: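 Fluorescent four-plasmid SeMeCo (self-establishing metabolically cooperating S. cerevisiae BY4741 community; plasmids pH-mRuby2, pL-mWasabi, pU-eCFP, pM-TagRFP657) was grown 24 h in minimal SM medium with each Selleck FDA-approved drug at 10 µM in 384-well plates. Cells were fixed and imaged by high-content confocal microscopy. For each auxotrophic subpopulation (and the prototroph), a z-score gives the deviation from the DMSO vehicle-control population median.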
row,Structure (SMILES),z-score of subpopulation abundance
1,C[C@H]1O[C@H](O[C@H]2[C@H](O)[C@@H](O)[C@@H](O)[C@H](O)[C@@H]2O)[C@@H](N)C[C@@H]1NC(=N)C(=O)O [Kasugamycin hydrochloride],-0.07
2,COc1ccc(C(CN(C)C)C2(O)CCCCC2)cc1 (centres undefined) [Venlafaxine],-1.14
3,CC[C@H]1[C@@H]2C[C@H]3[C@@H]4N(C)c5ccccc5[C@]45C[C@@H]([C@@H]2[C@H]5O)N3[C@@H]1O [Ajmaline],-1.02
4,CN1[C@@H]2CC[C@H]1C[C@@H](OC(=O)[C@H](CO)c1ccccc1)C2 [Hyoscyamine],-0.72
5,O=[N+]([O-])C(Br)(CO)CO [Bronopol],-1.08
6,O=C(O[C@H]1C[N+]2(CCCOc3ccccc3)CCC1CC2)C(O)(c1cccs1)c1cccs1 [Aclidinium Bromide],-1.16
7,Oc1cccc2cccnc12 [8-Hydroxyquinoline],0.63
8,CN(C)[C@@H]1C(=O)C(C(N)=O)=C(O)[C@@]2(O)C(=O)C3=C(O)c4c(O)cccc4[C@@](C)(O)[C@H]3C[C@@H]12 [Tetracycline HCl],0.29
9,CN1[C@@H]2CC[C@H]1C[C@@H](OC(=O)C(CO)c1ccccc1)C2 (some centres undefined) [Atropine sulfate monohydrate],-0.69
10,Nc1nc(N)nc(NC2CC2)n1 [Cyromazine],-0.97
11,C[C@@H]1CC[C@H]2[C@@H](C)C(=O)O[C@@H]3O[C@@]4(C)CC[C@@H]1[C@]32OO4 [Artemisinin],-0.27
12,CC1(C)SC2C(N)C(=O)N2C1C(=O)O (centres undefined) [6-Aminopenicillanic acid],-0.37
13,Oc1cc(Cl)ccc1Oc1ccc(Cl)cc1Cl [Triclosan],-0.78
14,C#C[C@]1(O)C=C[C@H]2[C@@H]3CCC4=CC(=O)CC[C@@H]4[C@H]3CC[C@@]21CC [Gestodene],0.13
15,CN[C@@H]1[C@@H](O)[C@@H](O[C@@H]2[C@@H](O)[C@H](O[C@H]3O[C@H](CN)CC[C@H]3N)[C@@H](N)C[C@H]2N)OC[C@]1(C)O.CN[C@@H]1[C@@H](O)[C@@H](O[C@@H]2[C@@H](O)[C@H](O[C@H]3O[C@H]([C@@H](C)N)CC[C@H]3N)[C@@H](N)C[C@H]2N)OC[C@]1(C)O.CN[C@@H]1[C@@H](O)[C@@H](O[C@@H]2[C@@H](O)[C@H](O[C@H]3O[C@H]([C@@H](C)NC)CC[C@H]3N)[C@@H](N)C[C@H]2N)OC[C@]1(C)O [Gentamicin Sulfate],-1.11
16,CC(=O)O[C@H]1C[C@@H]2CC[C@@H]3[C@H](CC[C@@]4(C)[C@H]3C[C@H]([N+]3(C)CCCCC3)[C@@H]4OC(C)=O)[C@@]2(C)C[C@@H]1[N+]1(C)CCCCC1 [Pancuronium dibromide],0.38
17,NC(=O)CN1CCCC1=O [Piracetam],0.98

row,Structure (SMILES),z-score of subpopulation abundance
1,CC[N+](C)(CC)CCOC(=O)C(O)(c1ccccc1)c1ccccc1 [Methylbenactyzine Bromide],-0.61
2,CC(C)=CCOc1c2occc2cc2ccc(=O)oc12 [Imperatorin],0.34
3,C[N+]12CCC(CC1)C(OC(=O)C(O)(c1ccccc1)c1ccccc1)C2 (centres undefined) [Clidinium Bromide],-0.33
4,C[CH2][Hg][S]c1ccccc1C(=O)[O-].[Na+] [Thimerosal],11.9
5,CC[C@@]1(O)C(=O)OCc2c1cc1n(c2=O)Cc2cc3ccccc3nc2-1 [Camptothecin],-0.59
6,CN1c2ccccc2C(NCCCCCCC(=O)O)c2ccc(Cl)cc2S1(=O)=O (centres undefined) [Tianeptine sodium],-0.07
7,NCCc1c[nH]c2ccc(O)cc12 [Serotonin HCl],-0.74
8,CCOC(=O)Nc1ccc(NCc2ccc(F)cc2)cc1N [Retigabine],0.75
9,CCCCCCCCCCCCCCCC[n+]1ccccc1 [Cetylpyridinium Chloride],13.5
10,CN(C)[C@@H]1C(=O)C(C(N)=O)=C(O)[C@@]2(O)C(=O)C3=C(O)c4c(O)ccc(Cl)c4[C@@](C)(O)[C@H]3C[C@@H]12 [Chlortetracycline HCl],0.38
11,COc1ccc2c(c1)[C@]13CCCC[C@@H]1[C@H](C2)N(C)CC3 [Dextromethorphan hydrobromide hydrate],-0.33
12,Cn1cc(C2=C(c3cn(C4CCN(Cc5ccccn5)CC4)c4ccccc34)C(=O)NC2=O)c2ccccc21,-1.11
13,C[N+](C)(C)CCCCCCCCCC[N+](C)(C)C [Decamethonium Bromide],-0.3
14,C=CN1CCCC1=O.II [Povidone iodine],2.13
15,"NCC(O)c1ccc(O)cc1 (racemic) [(+,-)-Octopamine HCl]",-1.17
16,C=C[C@H]1CN2CC[C@H]1C[C@H]2[C@H](O)c1ccnc2ccccc12 [Cinchonidine],-0.64
17,COc1ccc2[nH]cc(CCN)c2c1 [5-Methoxytryptamine],-0.31
